From the supplement of paper PMC12645437, “Orthogonal IMiD-Degron Pairs Induce Selective Protein Degradation in Cells” (ACS Chemical Biology, 2025)
The full ranking holds about 8,300 sequences; the median of “log2 fold change of degron read counts, EGFP-low vs EGFP+ sorted cells (limma voom), compound-induced degradation” is about -1.1, and the highest 2% start at about 3.2. This excerpt belongs to a sample that is enriched for the highest values.

Target: T1, CRBN, Q96SW2
T1 chain: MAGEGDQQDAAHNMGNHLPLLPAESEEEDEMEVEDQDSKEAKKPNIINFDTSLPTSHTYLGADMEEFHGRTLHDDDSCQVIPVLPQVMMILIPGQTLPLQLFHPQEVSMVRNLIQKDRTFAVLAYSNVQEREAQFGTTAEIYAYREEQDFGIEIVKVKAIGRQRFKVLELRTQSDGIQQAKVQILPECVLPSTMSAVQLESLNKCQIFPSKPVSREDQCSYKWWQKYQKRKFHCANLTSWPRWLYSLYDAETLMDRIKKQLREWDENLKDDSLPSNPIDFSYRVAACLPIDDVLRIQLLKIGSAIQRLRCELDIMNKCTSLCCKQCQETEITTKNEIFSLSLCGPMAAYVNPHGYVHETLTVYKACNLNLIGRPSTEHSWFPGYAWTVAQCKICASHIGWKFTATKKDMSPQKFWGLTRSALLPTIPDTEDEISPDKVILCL
Assay: log2 fold change of degron read counts, EGFP-low vs EGFP+ sorted cells (limma voom), compound-induced degradation; higher = more compound-induced degradation of the degron-EGFP fusion; degrons are variants of IKZF1/3 zinc finger 2; compound dose not given here
Conditions: Jurkat, 18 h

[1] = compound: compound 19 (5-tert-butyl-thalidomide)
[2] = compound: compound 22 (5-morpholino-thalidomide)
[3] = compound: compound 33 (diphenyl IMiD analogue)
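Also: pooled lentiviral library of zinc finger degron-EGFP fusions in mCherry-positive Jurkat cells, FACS-sorted after compound exposure, with degron abundance counted by next-generation sequencing.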

B1: 46F_47L_49P_50Q_52G_53A_54T_55F_67L_, Q9UKT9 (peptide)
chain: FLCPQCGATFTQKGNLLRHIKL
log2 fold change of degron read counts [1]: -3.01
log2 fold change of degron read counts [2]: -2.75
log2 fold change of degron read counts [3]: -0.206
log2 fold change of degron read counts (compound: thalidomide): -0.949

B2: 46F_47L_49E_50I_52G_53H_54M_55F_67L_, Q9UKT9 (peptide)
chain: FLCEICGHMFTQKGNLLRHIKL
log2 fold change of degron read counts [1]: -2.82
log2 fold change of degron read counts [2]: -2.78
log2 fold change of degron read counts [3]: -2.56
log2 fold change of degron read counts (compound: thalidomide): -2.3

B3: 46F_47G_49P_50I_52G_53R_54G_55F_67L_, Q9UKT9 (peptide)
chain: FGCPICGRGFTQKGNLLRHIKL
log2 fold change of degron read counts [1]: 2.07
log2 fold change of degron read counts [2]: -0.191
log2 fold change of degron read counts [3]: 0.245
log2 fold change of degron read counts (compound: thalidomide): -0.872

B4: 46F_47T_49P_50Q_52G_53A_54T_55F_67L_, Q9UKT9 (peptide)
chain: FTCPQCGATFTQKGNLLRHIKL
log2 fold change of degron read counts [1]: -2
log2 fold change of degron read counts [2]: -0.214
log2 fold change of degron read counts [3]: 1.22
log2 fold change of degron read counts (compound: thalidomide): 0.676

B5: 46F_47T_49N_50Q_52G_53A_54I_55F_67L_, Q9UKT9 (peptide)
chain: FTCNQCGAIFTQKGNLLRHIKL
log2 fold change of degron read counts [1]: -2.47
log2 fold change of degron read counts [2]: -2.59
log2 fold change of degron read counts [3]: -1.37
log2 fold change of degron read counts (compound: thalidomide): -1.93

B6: 46F_47V_49P_50Q_52G_53A_54E_55F_67L_, Q9UKT9 (peptide)
chain: FVCPQCGAEFTQKGNLLRHIKL
log2 fold change of degron read counts [1]: -2.41
log2 fold change of degron read counts [2]: -1.67
log2 fold change of degron read counts [3]: -0.946
log2 fold change of degron read counts (compound: thalidomide): -0.352

B7: 46F_47E_49E_50I_52G_53R_54D_55F_67L_, Q9UKT9 (peptide)
chain: FECEICGRDFTQKGNLLRHIKL
log2 fold change of degron read counts [1]: -3.1
log2 fold change of degron read counts [2]: -3.32
log2 fold change of degron read counts [3]: -2.34
log2 fold change of degron read counts (compound: thalidomide): -2.82

B8: 46L_47G_49E_50I_52G_53F_54N_55C_67L_, Q9UKT9 (peptide)
chain: LGCEICGFNCTQKGNLLRHIKL
log2 fold change of degron read counts [1]: -0.546
log2 fold change of degron read counts [2]: -1.21
log2 fold change of degron read counts [3]: -1.47
log2 fold change of degron read counts (compound: thalidomide): -1.13

B9: 46F_47V_49E_50I_52G_53R_54K_55F_67L_, Q9UKT9 (peptide)
chain: FVCEICGRKFTQKGNLLRHIKL
log2 fold change of degron read counts [1]: -1.83
log2 fold change of degron read counts [2]: -1.33
log2 fold change of degron read counts [3]: -1.16
log2 fold change of degron read counts (compound: thalidomide): 1.3

B10: 46L_47L_49E_50I_52G_53F_54I_55C_67L_, Q9UKT9 (peptide)
chain: LLCEICGFICTQKGNLLRHIKL
log2 fold change of degron read counts [1]: -0.407
log2 fold change of degron read counts [2]: -0.959
log2 fold change of degron read counts [3]: 0.146
log2 fold change of degron read counts (compound: thalidomide): 1.04

B11: 46F_47H_49P_50I_52G_53R_54Q_55F_67L_, Q9UKT9 (peptide)
chain: FHCPICGRQFTQKGNLLRHIKL
log2 fold change of degron read counts [1]: 0.0895
log2 fold change of degron read counts [2]: 0.838
log2 fold change of degron read counts [3]: 1.45
log2 fold change of degron read counts (compound: thalidomide): 0.286

B12: 46L_47Q_49P_50I_52G_53F_54E_55C_67L_, Q9UKT9 (peptide)
chain: LQCPICGFECTQKGNLLRHIKL
log2 fold change of degron read counts [1]: 1.35
log2 fold change of degron read counts [2]: 1.29
log2 fold change of degron read counts [3]: 2.04
log2 fold change of degron read counts (compound: thalidomide): 3.44

B13: 46L_47R_49P_50I_52G_53F_54P_55C_67L_, Q9UKT9 (peptide)
chain: LRCPICGFPCTQKGNLLRHIKL
log2 fold change of degron read counts [1]: 2.94
log2 fold change of degron read counts [2]: 3.54
log2 fold change of degron read counts [3]: 3.02
log2 fold change of degron read counts (compound: thalidomide): 3.44

B14: 46L_47M_49P_50I_52G_53F_54E_55C_67L_, Q9UKT9 (peptide)
chain: LMCPICGFECTQKGNLLRHIKL
log2 fold change of degron read counts [1]: -0.925
log2 fold change of degron read counts [2]: 0.39
log2 fold change of degron read counts [3]: 2.43
log2 fold change of degron read counts (compound: thalidomide): 1.39

B15: 46L_47N_49P_50I_52G_53F_54R_55C_67L_, Q9UKT9 (peptide)
chain: LNCPICGFRCTQKGNLLRHIKL
log2 fold change of degron read counts [1]: 1.52
log2 fold change of degron read counts [2]: 0.801
log2 fold change of degron read counts [3]: 0.131
log2 fold change of degron read counts (compound: thalidomide): 1.04

B16: 46L_47F_49P_50I_52G_53F_54R_55C_67L_, Q9UKT9 (peptide)
chain: LFCPICGFRCTQKGNLLRHIKL
log2 fold change of degron read counts [1]: 3.24
log2 fold change of degron read counts [2]: 3.2
log2 fold change of degron read counts [3]: 1.81
log2 fold change of degron read counts (compound: thalidomide): 1.69

B17: 46L_47A_49P_50I_52G_53F_54R_55C_67L_, Q9UKT9 (peptide)
chain: LACPICGFRCTQKGNLLRHIKL
log2 fold change of degron read counts [1]: 3.37
log2 fold change of degron read counts [2]: 2.7
log2 fold change of degron read counts [3]: 1.18
log2 fold change of degron read counts (compound: thalidomide): 2.12

B18: 46L_47H_49P_50I_52G_53F_54R_55C_67L_, Q9UKT9 (peptide)
chain: LHCPICGFRCTQKGNLLRHIKL
log2 fold change of degron read counts [1]: 2.28
log2 fold change of degron read counts [2]: 2.4
log2 fold change of degron read counts [3]: 1.58
log2 fold change of degron read counts (compound: thalidomide): 1.74

B19: 46L_47I_49P_50I_52G_53F_54P_55C_67L_, Q9UKT9 (peptide)
chain: LICPICGFPCTQKGNLLRHIKL
log2 fold change of degron read counts [1]: 0.112
log2 fold change of degron read counts [2]: 1.65
log2 fold change of degron read counts [3]: 0.899
log2 fold change of degron read counts (compound: thalidomide): 1.78

B20: 46L_47K_49P_50I_52G_53F_54R_55C_67L_, Q9UKT9 (peptide)
chain: LKCPICGFRCTQKGNLLRHIKL
log2 fold change of degron read counts [1]: -1.28
log2 fold change of degron read counts [2]: -2.03
log2 fold change of degron read counts [3]: -2.25
log2 fold change of degron read counts (compound: thalidomide): -0.57

B21: 46L_47V_49P_50I_52G_53F_54E_55C_67L_, Q9UKT9 (peptide)
chain: LVCPICGFECTQKGNLLRHIKL
log2 fold change of degron read counts [1]: 0.125
log2 fold change of degron read counts [2]: 2.29
log2 fold change of degron read counts [3]: 1.28
log2 fold change of degron read counts (compound: thalidomide): 2.99

B22: 46L_47S_49P_50I_52G_53F_54R_55C_67L_, Q9UKT9 (peptide)
chain: LSCPICGFRCTQKGNLLRHIKL
log2 fold change of degron read counts [1]: 2.79
log2 fold change of degron read counts [2]: 2.57
log2 fold change of degron read counts [3]: 1.22
log2 fold change of degron read counts (compound: thalidomide): 2.27

B23: 46L_47C_49P_50I_52G_53F_54P_55C_67L_, Q9UKT9 (peptide)
chain: LCCPICGFPCTQKGNLLRHIKL
log2 fold change of degron read counts [1]: 0.812
log2 fold change of degron read counts [2]: 1.08
log2 fold change of degron read counts [3]: 1.35
log2 fold change of degron read counts (compound: thalidomide): 1.76

B24: 46F_47C_49P_50V_52G_53A_54M_55F_67L_, Q9UKT9 (peptide)
chain: FCCPVCGAMFTQKGNLLRHIKL
log2 fold change of degron read counts [1]: 1.36
log2 fold change of degron read counts [2]: 0.957
log2 fold change of degron read counts [3]: 2.19
log2 fold change of degron read counts (compound: thalidomide): 1.18

B25: 46F_47G_49N_50V_52G_53A_54C_55F_67L_, Q9UKT9 (peptide)
chain: FGCNVCGACFTQKGNLLRHIKL
log2 fold change of degron read counts [1]: 0.221
log2 fold change of degron read counts [2]: 0.434
log2 fold change of degron read counts [3]: 1.03
log2 fold change of degron read counts (compound: thalidomide): -0.871

B26: 46F_47R_49E_50I_52G_53H_54A_55F_67L_, Q9UKT9 (peptide)
chain: FRCEICGHAFTQKGNLLRHIKL
log2 fold change of degron read counts [1]: -3.15
log2 fold change of degron read counts [2]: -2.82
log2 fold change of degron read counts [3]: -1.17
log2 fold change of degron read counts (compound: thalidomide): -1.87

B27: 46F_47A_49N_50V_52G_53A_54E_55F_67L_, Q9UKT9 (peptide)
chain: FACNVCGAEFTQKGNLLRHIKL
log2 fold change of degron read counts [1]: -1.27
log2 fold change of degron read counts [2]: -1.39
log2 fold change of degron read counts [3]: -1.75
log2 fold change of degron read counts (compound: thalidomide): -2.2

B28: 46F_47M_49S_50V_52G_53H_54C_55F_67L_, Q9UKT9 (peptide)
chain: FMCSVCGHCFTQKGNLLRHIKL
log2 fold change of degron read counts [1]: -2.46
log2 fold change of degron read counts [2]: -3.02
log2 fold change of degron read counts [3]: -2.83
log2 fold change of degron read counts (compound: thalidomide): -2.57
